Inconclusive results are not listed. Where a call stands in place of a potency, no number is given. Active and inactive are the calls of the source. Calls follow the shape of the dose curve; as a rule, active = well fitted inhibition curve with a large enough effect; inconclusive = small, poorly fitted or top-dose-only effect; inactive = flat fitted curve, though single readings scatter.
How the values were obtained:
Assay in all cases: qHTS profiling for inhibitors of Plasmodium falciparum proliferation (AID 504749); also: nearly all actives have a fitted effect of over 60% in size
Details in all cases: P. falciparum in erythrocytes, SYBR Green DNA, 72 h; series mostly up to 28.7 µM
CP262 = tested on: CP262
Procedure, shortened: (§1)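 Three-day growth assay of blood-stage parasites in erythrocytes (0.3% parasitemia, 2.5% hematocrit) at 37 C, 5% CO2, quantified by SYBR Green DNA staining after overnight detergent lysis.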

CP265 = tested on: CP265
Procedure, shortened: as §1

CP266 = tested on: CP266
Procedure, shortened: as §1

CP268 = tested on: CP268
Procedure, shortened: as §1

CP269 = tested on: CP269
Procedure, shortened: as §1

CP286 = tested on: CP286
Procedure, shortened: as §1

CP291 = tested on: CP291
Procedure, shortened: as §1

CP297 = tested on: CP297
Procedure, shortened: as §1

CP305 = tested on: CP305
Procedure, shortened: as §1

CP315 = tested on: CP315
Procedure, shortened: as §1

CP325 = tested on: CP325
Procedure, shortened: as §1

CP329 = tested on: CP329
Procedure, shortened: as §1

CP335 = tested on: CP335
Procedure, shortened: as §1

DFO2036 = tested on: DFO2036
Procedure, shortened: as §1

DIV17 = tested on: DIV17
Procedure, shortened: as §1

DIV30 = tested on: DIV30
Procedure, shortened: as §1

Dd2 = tested on: Dd2
Procedure, shortened: as §1

ECU = tested on: ECU
Procedure, shortened: as §1

FAB9 = tested on: FAB9
Procedure, shortened: as §1

DIV14 = tested on: DIV14
Procedure, shortened: as §1
Potency is read from the fitted curve at half-maximal effect.

SMILES | Potency (CP262) | Potency (CP265) | Potency (CP266) | Potency (CP268) | Potency (CP269) | Potency (CP286) | Potency (CP291) | Potency (CP297) | Potency (CP305) | Potency (CP315) | Potency (CP325) | Potency (CP329) | Potency (CP335) | Potency (DFO2036) | Potency (DIV17) | Potency (DIV30) | Potency (Dd2) | Potency (ECU) | Potency (FAB9) | Potency (DIV14)
COc1ccc(C2C(=O)c3ccccc3C2=O)cc1 | inactive | inactive | inactive | inactive | inactive | inactive | inactive | inactive | inactive | inactive | inactive | inactive | inactive | inactive | inactive | inactive | inactive | inactive | inactive | –
C[C@@H]1C(=O)NC2=Nc3cccc(Cl)c3CN21 | inactive | inactive | inactive | inactive | inactive | inactive | inactive | inactive | inactive | inactive | inactive | inactive | inactive | inactive | inactive | inactive | inactive | inactive | inactive | –
COc1cc(C(=S)N2CCOCC2)cc(OC)c1OC | inactive | inactive | inactive | inactive | inactive | inactive | inactive | inactive | inactive | inactive | inactive | inactive | inactive | inactive | inactive | inactive | inactive | inactive | inactive | inactive
Cc1cc(=O)n(-c2ccccc2)n1C | inactive | inactive | inactive | inactive | inactive | inactive | inactive | inactive | inactive | inactive | inactive | inactive | inactive | inactive | inactive | inactive | inactive | inactive | inactive | inactive
O=C(CCN1CCC(c2ccccc2)C1)c1ccc2c(c1)OCCO2 (stereo not drawn) | inactive | inactive | inactive | inactive | inactive | inactive | inactive | inactive | inactive | inactive | inactive | inactive | inactive | inactive | – | inactive | inactive | inactive | inactive | –
CCC(=O)c1c(O)cc(O)cc1O | inactive | inactive | inactive | inactive | inactive | inactive | inactive | inactive | inactive | inactive | inactive | inactive | inactive | inactive | inactive | inactive | inactive | inactive | inactive | inactive
C#C[C@]1(OC(C)=O)CC[C@H]2[C@@H]3CCC4=C[C@@H](OC(C)=O)CC[C@@H]4[C@H]3CC[C@@]21C | inactive | inactive | inactive | inactive | inactive | inactive | inactive | inactive | inactive | inactive | inactive | inactive | inactive | inactive | inactive | inactive | inactive | inactive | inactive | inactive
CN(C)/N=N/c1nc[nH]c1C(N)=O | inactive | inactive | inactive | inactive | inactive | inactive | inactive | inactive | inactive | inactive | inactive | inactive | – | inactive | inactive | inactive | inactive | inactive | inactive | inactive
COC(=O)[C@@H]1CC2=CC(=O)CC[C@]2(C)[C@@]23O[C@@H]2C[C@@]2(C)[C@@H](CC[C@@]24CCC(=O)O4)[C@H]13 | inactive | inactive | inactive | inactive | inactive | inactive | inactive | inactive | inactive | inactive | inactive | inactive | inactive | inactive | inactive | inactive | inactive | inactive | inactive | inactive
O=C1OC(c2ccc(O)cc2)(c2ccc(O)cc2)c2ccccc21 | inactive | inactive | inactive | inactive | inactive | inactive | inactive | inactive | inactive | inactive | inactive | inactive | inactive | inactive | inactive | – | inactive | – | inactive | inactive
CCC(C(=O)OCCN(CC)CC)c1ccccc1 (stereo not drawn) | inactive | inactive | inactive | inactive | inactive | inactive | inactive | inactive | inactive | inactive | inactive | inactive | inactive | inactive | inactive | inactive | – | inactive | inactive | inactive
Nc1ccc(/C=C/c2ccc(N)cc2S(=O)(=O)O)c(S(=O)(=O)O)c1 | inactive | inactive | inactive | inactive | inactive | inactive | inactive | inactive | inactive | inactive | inactive | inactive | inactive | inactive | inactive | inactive | inactive | inactive | inactive | inactive
NCCC(O)(P(=O)(O)O)P(=O)(O)O | inactive | inactive | inactive | inactive | inactive | inactive | inactive | inactive | inactive | inactive | inactive | inactive | inactive | inactive | inactive | inactive | inactive | inactive | inactive | inactive
CC[N+](CC)(CCNC(=O)C(=O)NCC[N+](CC)(CC)Cc1ccccc1Cl)Cc1ccccc1Cl | 0.849 µM (active) | 0.562 µM (active) | 2.69 µM (active) | 7.57 µM (active) | 4.78 µM (active) | 0.891 µM (active) | 6.75 µM (active) | 2.69 µM (active) | 3.01 µM (active) | 3.79 µM (active) | 3.38 µM (active) | 2.39 µM (active) | 2.69 µM (active) | 1.78 µM (active) | 4.78 µM (active) | 6.01 µM (active) | 2.51 µM (active) | – | 1.12 µM (active) | 4.26 µM (active)
CCOC(=O)n1ccn(C)c1=S | inactive | inactive | inactive | inactive | inactive | inactive | inactive | inactive | inactive | inactive | inactive | inactive | inactive | inactive | inactive | inactive | inactive | inactive | inactive | inactive
O=S1(=O)c2cccc3cccc(c23)N1CCCN1CCN(c2ccc(F)cc2)CC1 | inactive | inactive | inactive | inactive | inactive | inactive | – | inactive | inactive | inactive | inactive | inactive | inactive | inactive | – | inactive | inactive | inactive | inactive | –
CC(=O)Oc1ccc(C(c2ccc(OC(C)=O)cc2)c2ccccn2)cc1 | inactive | inactive | inactive | inactive | inactive | inactive | – | inactive | inactive | inactive | inactive | inactive | inactive | inactive | inactive | inactive | inactive | inactive | inactive | inactive
CCOc1ccc(Cc2nccc3cc(OCC)c(OCC)cc23)cc1OCC | inactive | inactive | inactive | inactive | inactive | inactive | – | inactive | inactive | inactive | inactive | – | – | inactive | inactive | – | inactive | inactive | inactive | inactive
CCN1CCCC1=O | inactive | inactive | inactive | inactive | inactive | inactive | inactive | – | inactive | inactive | inactive | inactive | inactive | inactive | inactive | inactive | inactive | inactive | inactive | inactive
CC(=O)c1ccc2c(c1)N(CCCN1CCC(CCO)CC1)c1ccccc1S2 | inactive | inactive | inactive | inactive | inactive | – | inactive | inactive | inactive | inactive | inactive | inactive | – | inactive | – | inactive | – | inactive | inactive | –
CN(C(=O)CN(CCO)CC(=O)N(C)C(C)(C)Cc1ccccc1)C(C)(C)Cc1ccccc1 | inactive | inactive | inactive | – | inactive | – | inactive | inactive | inactive | inactive | inactive | inactive | – | inactive | – | inactive | inactive | inactive | inactive | –
CCN(CC)C(=O)/C(C#N)=C/c1cc(O)c(O)c([N+](=O)[O-])c1 | inactive | inactive | inactive | inactive | inactive | – | inactive | inactive | inactive | inactive | inactive | inactive | inactive | inactive | inactive | inactive | 0.447 µM (active) | inactive | inactive | inactive
O=C1[C@H]2CCCC[C@H]2C(=O)N1CCCCN1CCN(c2nsc3ccccc23)CC1 | inactive | inactive | inactive | inactive | inactive | inactive | inactive | – | inactive | inactive | inactive | inactive | inactive | inactive | – | inactive | inactive | inactive | inactive | –
CCN1CCC[C@H]1CNC(=O)c1c(OC)ccc(Br)c1OC | inactive | inactive | inactive | inactive | inactive | inactive | inactive | – | inactive | inactive | inactive | inactive | inactive | inactive | – | inactive | 12.6 µM (active) | inactive | inactive | –
CCCCCCCCCCCCCCCCOP(=O)([O-])OCC[N+](C)(C)C | inactive | inactive | inactive | inactive | inactive | inactive | inactive | – | inactive | inactive | inactive | inactive | inactive | inactive | inactive | inactive | inactive | inactive | inactive | inactive
O=C1c2ccccc2C(=O)C1c1ccccc1 | inactive | inactive | – | inactive | inactive | inactive | inactive | inactive | inactive | inactive | inactive | inactive | inactive | inactive | inactive | inactive | inactive | inactive | inactive | inactive
